Measured values reported in ChEMBL document CHEMBL3433997, “St. Jude Leishmania screening dataset” (2016).

Legend:
Assay type in all cases: functional
[1] = target: Solute carrier family 2, facilitated glucose transporter member 1 (Homo sapiens) (UniProt P11166); experiment: ST_JUDE_LEISH: Cytotoxicity at 2uM final concentration against transgenic Leishmania Mexicana promastigotes LmGLUT1 that are glucose transport deficient and complemented with the human glucose transporter GLUT1. Activity is measured by DNA content using SYBR green in vitro
Solute carrier family 2, facilitated glucose transporter member 1 (Homo sapiens), sequence (P11166 whole entry): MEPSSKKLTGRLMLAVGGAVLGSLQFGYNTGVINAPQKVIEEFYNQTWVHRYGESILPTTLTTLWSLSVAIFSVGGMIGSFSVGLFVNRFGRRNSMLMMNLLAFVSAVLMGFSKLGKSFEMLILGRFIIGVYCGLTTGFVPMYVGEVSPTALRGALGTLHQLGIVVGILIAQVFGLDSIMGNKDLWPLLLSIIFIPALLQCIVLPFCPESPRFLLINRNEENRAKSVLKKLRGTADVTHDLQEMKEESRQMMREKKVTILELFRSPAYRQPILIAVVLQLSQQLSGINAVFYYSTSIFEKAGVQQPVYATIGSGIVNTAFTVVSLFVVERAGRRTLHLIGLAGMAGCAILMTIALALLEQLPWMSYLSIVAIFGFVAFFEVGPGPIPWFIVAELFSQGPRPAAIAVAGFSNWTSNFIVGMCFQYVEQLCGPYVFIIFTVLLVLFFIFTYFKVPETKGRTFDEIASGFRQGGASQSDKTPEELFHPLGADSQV

[2] = target: Hexose transporter 1 (Plasmodium falciparum) (UniProt O97467); experiment: ST_JUDE_LEISH: Cytotoxicity at 2uM final concentration against transgenic Leishmania Mexicana promastigotes LmPfHT that are glucose transport deficient and complemented with the Plasmodium falciparum hexose transporter. Activity is measured by DNA content using SYBR green in vitro
[3] = target: Glucose transporter (Leishmania mexicana) (UniProt O61059); experiment: ST_JUDE_LEISH: Cytotoxicity at 2uM final concentration against transgenic Leishmania Mexicana promastigotes LmGT2 that are glucose transport deficient and complemented with the L. Mexicana glucose transporter 2. Activity is measured by DNA content using SYBR green in vitro

| Compound | inhibition [1] | inhibition [2] | inhibition [3] |
| --- | --- | --- | --- |
| COc1ccc(C(=O)N2CCC(C(=O)NC(C)c3ccc(-n4ccnc4)cc3)CC2)c2ccccc12 (stereo not given) | -1.06% | -0.1% | -0.59% |
| O=C(/C=C/c1ccc([N+](=O)[O-])cc1)N1CCC(NS(=O)(=O)c2cccc(C(F)(F)F)c2)CC1 | 3.4% | 3% | 0.97% |
| COc1ccc2nccc([C@@H](O)CN3CCC(NCCOc4ccccc4[N+](=O)[O-])CC3)c2c1 | 2.3% | 2.26% | 0.09% |
| O=C(O)c1cccnc1Sc1ccc(Cl)cc1 | -0.75% | -0.76% | -0.47% |
| CO/C(=C\C=C\c1cc2cc(Cl)c(Cl)cc2[nH]1)C(=O)NCCCN1CCN(c2ccncc2)CC1 | 4.85% | 3.18% | 3.48% |
| CCCNc1nc(NCc2c(C)cccc2C)nc(NC(C)(C)C)n1 | 6.93% | 8.23% | 1.74% |
| COC(=O)c1ccc2c(c1)nc(Nc1cccc(F)c1)n2CC(O)c1ccccn1 (stereo not given) | 4.12% | 3.8% | 2.91% |
| Cc1cccc2nc(-c3ccc(-c4cccc(NC(=O)Nc5ccccc5)c4)cc3)[nH]c12 | 9.16% | 9.91% | 8.18% |
| C=C(C)C1CC=C(CN2CCC(N3CCc4cc(NC(=O)c5cc(C)on5)ccc43)C2)CC1 (stereo not given) | 2.54% | 4.39% | 4% |
| CC(C)Sc1ccc(Cl)cc1CON1C(=N)N=C(N)NC1(C)C | 2.72% | 2.18% | 0.87% |
| O=[N+]([O-])c1ccc(-n2nc(Cc3ccccc3)n(Cc3cccc(F)c3)c2=S)c(C(F)(F)F)c1 | 2.84% | 3.14% | -0.25% |
| CN(C)CCNc1cc(-c2cccnc2)nc(-c2ccncc2)n1 | -1.31% | -1.16% | -1.09% |
| CC(=O)Nc1cc(C(=O)Nc2cccc(-c3cccc(-c4nc5cccc(C)c5[nH]4)c3)c2)ccc1C | 2.89% | 2.86% | 1.31% |
| COc1ccc(Cn2c(SCc3ccc(C)cc3)nc3cc(OC)c(OC)cc3c2=N)cc1Cl | -0.1% | -4.17% | -2.37% |
| CCNc1cc(C(=O)N[C@@H](Cc2ccccc2)[C@H](O)CNCc2cccc(-c3cncnc3)c2)cc(N2CCCC2=O)c1 | 3.81% | 3.48% | 4.42% |
| CCOC(=O)c1c(CSc2ccccc2)oc2cc(CN(C)C)c(O)c(Cl)c12 | 1.18% | 0.44% | -0.41% |
| CCCCC(=O)N(CCOC)Cc1ccc(-c2ccc(CNCCC)cn2)cc1 | 7.95% | 6.86% | 5.46% |
| COc1cc2nc(C)nc(Nc3ccc(Oc4ccccc4)cc3)c2cc1OC | -2.63% | 2.09% | -1.95% |
| COc1ccc(Nc2nc(NC3CCN(Cc4ccccc4)CC3)cc(-c3ccncc3)n2)cc1 | -0.03% | -0.17% | 0.86% |
| CCNC(=O)N1CCc2ccc(Oc3nc(NCc4ccccc4OC)ncc3C)cc2CC1 | 5.14% | 6.01% | 2.64% |
| CO/C(=C\C=C\c1cc2cc(Cl)c(Cl)cc2[nH]1)C(=O)NCCCN1CCN(c2cccc(CCCO)c2)CC1 | 6% | 5.32% | 5.89% |
| CN(C)CCCNCCS(=O)(=O)c1cccc(Nc2ccc(-c3cccc(N(C)C)c3)cn2)c1 | 1.72% | 1.88% | 1.78% |
| Cc1cc(NCCCCCCCCNc2cc(C)nc3ccccc23)c2ccccc2n1 | -0.97% | 1.84% | 0.69% |
| CN(C)CCC(O)C=C(c1ccc(Cl)cc1)c1ccc(Cl)cc1 (stereo not given) | 9.31% | 7.5% | 4.86% |

| Compound | inhibition [1] | inhibition [2] | inhibition [3] |
| --- | --- | --- | --- |
| CCc1cn2c3c(cc(C(=O)N[C@@H](Cc4ccccc4)[C@H](O)CNCc4cccc(C)c4)cc13)N(C)S(=O)(=O)CC2 | 1.35% | 0.76% | 2.29% |
| Cc1cc2ncn(-c3ccnc(N4CCN(CCCN5CCCC5)CC4)n3)c2cc1C | 4.77% | 3.43% | 2.01% |
| Cc1cccc2nc(-c3ccc(-c4cccc(NC(=O)NCc5ccccc5)c4)cc3)[nH]c12 | 0.35% | 1.64% | 1.98% |
| CCCOc1ccccc1-c1nc2[nH]c3c(c2c(=O)[nH]1)CCN(C)C3 | -1.19% | -0.54% | -1.12% |
| O=C(NCCCc1ccccc1)c1csc(C2CCCN(C(=O)c3ccc(O)c(-c4cccc5ccccc45)c3)C2)n1 (stereo not given) | 0.14% | -0.18% | -0.59% |
| Nc1nc(N)c2cc(Cc3ccc([N+](=O)[O-])cc3)cnc2n1 | -2.65% | 0.37% | -0.27% |
| NC1CCN(CCc2ccc(NS(=O)(=O)c3cccc4ccccc34)cc2)CC1 | -0.69% | -3.38% | 0.61% |
| CCC[C@@H]([C@@H](CC1CCCCC1)C(=O)N[C@H](C(=O)Nc1ccccn1)[C@H](C)CC)N(O)C=O | 3.49% | 3.35% | 2.88% |
| NC(=O)c1cc2nc(Nc3ccc(F)cc3)nc(NC3CCC3)c2[nH]1 | 1.42% | 1.11% | -0.6% |
| COc1cc2nc(NCc3cccc(CNC(=O)c4ccc(-c5ccc(C(C)=O)cc5)cc4)c3)nc(N)c2cc1OC | 0.91% | -0.03% | 0.66% |
| CC(C)CNCc1cccc(-c2cccc(CN(CCCN3CCN(C)CC3)C(=O)Nc3ccccc3)c2)c1 | 0.02% | -1.73% | 0.33% |
| CCc1nc2ccc(C(=O)OC)nc2n1Cc1ccc2oc(-c3ccccc3N)c(Br)c2c1 | 2.91% | 2.33% | 1.6% |
| CN(C)CC(=O)N(Cc1ccc(Cl)c(Cl)c1)Cc1csc(-c2ccc(CNCc3ccccc3)cc2)n1 | 3.28% | 0.77% | 0.35% |
| CC(C)c1cn2c3c(cc(C(=O)N[C@@H](Cc4ccccc4)[C@H](O)CNC4CCCCC4)cc13)N(C)S(=O)(=O)CC2 | -1.18% | -0.34% | -2.44% |
| CCCCCNC(=N)c1ccc(OCCCCCOc2ccc(C(=N)NCCCCC)cc2)cc1 | 19.6% | 25.9% | 5.15% |
| CCC1N=C(N)N=C(N)N1OCc1cccc2ccccc12 (stereo not given) | 1.74% | 0.62% | 1.16% |
| CCCNc1ccc2nccc(CCN3CCC(NCc4ccc5c(n4)NC(=O)CS5)CC3)c2n1 | 3.5% | 2.84% | 8.69% |
| Brc1ccc(Nc2nc3ccccc3nc2Nc2ccc(Br)cc2)cc1 | 9.39% | 6.78% | 9.68% |
| CC(C)(C)c1ccc(NC(=O)c2cccc(CN3CCCN(Cc4cccc(O)c4)CC3)c2)cc1 | 6.18% | 6.24% | 1.99% |
| Cc1ccc(C(=O)Nc2ccc(C)c(OC3CCN(CCC(C)C)C3)c2)cc1 (stereo not given) | 8.1% | 8.98% | 5.85% |
| Oc1ccc(CCNc2nc(NCCCOc3ccccc3-c3cccc(C(F)(F)F)c3)nc(N3CCNCC3)n2)cc1 | 4.36% | 4.82% | 5.07% |
| Clc1cc(Cl)c2cc(CN[C@H]3CCC[C@@H]3CNc3nc4ccccc4[nH]3)[nH]c2c1 | 0.55% | 1.94% | 2.36% |
| COc1ccc(NC(=O)NC2CCN(CCCCCNC(=O)/C=C/c3ccc(Cl)c(Cl)c3)CC2)cc1 | -1.04% | -0.81% | -2.52% |
| Clc1cnc2ccc3c(c2c1CCN1CCC(NCc2cc4c(cn2)OCCO4)CC1)OCCO3 | 27.3% | 42.2% | 14.9% |

| Compound | inhibition [1] | inhibition [2] | inhibition [3] |
| --- | --- | --- | --- |
| O=C(NCCCCN1CCC(c2ccc3c(c2OCCN2CCCC2)CCCC3)CC1)c1ccc(-c2ccc(C(F)(F)F)cc2)cc1 | 3.42% | 5.87% | 4% |
| Cc1[nH]c2ccccc2c1C(=O)CSc1nn(-c2ccccc2)c(=S)s1 | 5.67% | 7.39% | 2.44% |
| O=C(NCc1ccc(Cl)c(Cl)c1)c1ccc(-c2nc3ccc(F)cc3[nH]2)cc1 | 12.4% | 11.1% | 11.6% |
| Cc1ccc2c(c1)NCC21CCN(C[C@@H](O)C2CCN(c3cc(C#N)ccn3)CC2)CC1C (stereo not given in full) | -1.68% | 0% | -3.72% |
| CS(=O)(=O)c1ccc2[nH]c(-c3cc(-c4cccc(F)c4)cnc3N)nc2c1 | 5.71% | 3.53% | 3.04% |
| COc1ccc2nccc([C@@H](O)CN3CCC(NCc4cc5c(cc4F)SCC(=O)N5)CC3)c2n1 | 9.08% | 7.72% | 8.6% |
| O=c1cc(NCCCNCc2cc(Cl)cc(Cl)c2OCc2ccc(Cl)cc2)[nH]c2ccccc12 | 1.67% | 0.9% | 3.19% |
| COc1ccc2nccc(N3CCC(O)(CCNCc4ccc5c(n4)NC(=O)CS5)CC3)c2n1 | 7.13% | 8.14% | 7.92% |
| O=C(/C=C/c1ccc(Cl)c(Cl)c1)NCCCCCN1CCC(NC(=O)Nc2ccc(C(F)(F)F)cc2)C1 (stereo not given) | -0.17% | -0.88% | -3.22% |
| CC(C)CNCc1ccc(-c2ccc(CNC3CCN(Cc4ccccc4)CC3)cc2)cc1 | 0.98% | 4.82% | 5.31% |
| Cc1cccc2nc(-c3ccc(-c4cccc(NC(=O)Nc5ccsc5)c4)cc3)[nH]c12 | 1.48% | 0.08% | -1.47% |
| O=C(Nc1ccc(Cl)cc1)OCCn1nnnc1C(c1ccc(Cl)cc1)N1CCOCC1 (stereo not given) | 2.79% | 0.7% | 2.38% |
| CCCCCC(=O)N1CCOC(CCN2CCC(c3ccccc3)CC2)(c2ccc(Cl)c(Cl)c2)C1 (stereo not given) | 2.57% | 3.27% | 0.92% |
| O=C(Nc1cccc(CN2CCCN(Cc3ccccc3)CC2)c1)c1ccc(Cl)c(Cl)c1 | 4.45% | 3.88% | -5.96% |
| CCCN(CC1CC1)c1ncc(-c2ccccc2CNCc2ccccc2O)cn1 | 11.8% | 8.72% | 4.56% |
| CCOc1ccc(-c2nc(NC(=O)CS(=O)(=O)c3ccccc3)sc2C)cc1 | 2.75% | 2.62% | 1.8% |
| CC(CCCCOCCc1ccccc1)NCC(O)c1cc(Cl)c(N)c(Cl)c1 (stereo not given) | 2.66% | 0.7% | 2.18% |
| O=C(/C=C/c1ccc(Cl)c(Cl)c1)NCCCCN1CCCN(C(=O)Nc2ccc(F)c(Cl)c2)CC1 | 3% | 1.91% | -0.33% |
| O=C(NCCCCN1CCC(c2ccc3c(c2OCCN2CCCC2=O)CCCC3)CC1)c1ccc(-c2ccc(C(F)(F)F)cc2)cc1 | -1.16% | 0.75% | -0.45% |
| CC[C@H](C)CNC(=O)c1ccnc(-c2cccc(CN3CCC(N4CCCC4)CC3)c2)c1 | 0.78% | -0.95% | 0.7% |
| Nc1ccc(-c2nc3cc(C4=N[C@H]5CCCC[C@H]5N4)ccc3o2)cc1[N+](=O)[O-] | 3.44% | 1.57% | -0.09% |
| O=C(Nc1cccc(CN2CCN(C(=O)c3cccc(F)c3)CC2)c1)c1cccs1 | 0.66% | 1.04% | -0.67% |
